Source: PubChem BioAssay (Broad Institute)
A selection: hits, their analogues and other compounds. The true share with any hit is near 2.4%.
DYRK1A inh: Dyrk1A (rat) kinase inhibition. Q63470. ADP-Glo luminescence, NFATc1 peptide. inhibition, % at 12.5 µM. 310,000 tested, 0.43% active. AID 504441
Wnt bcat act: activators of Wnt/beta-catenin signaling. Wnt/beta-catenin reporter cell assay, activator, plate reader. activation, % at 9.35 µM. 300,000 tested, 1.2% active; in the data active means activation above about 30%, passing the limit was not always enough; inconclusive means no clear call, values can overlap the other calls
GSIS activator: primary screen for activators of insulin secretion dependent on glucose, INS-1E cells, GLuc reporter luminescence; INS-1E GLuc reporter insulin secretion, 2-3 h; activation, % at 16.6 µM; 370,000 tested, 0.61% active;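 active means lowest replicate activation of at least 40%, so every replicate reaches that level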
miR122 inh: blocks miR-122 activity in Huh7 sensor cells; 340,000 tested, 0.3% active; Huh7 miR-122 Renilla luciferase sensor, 48 h; neutral wells = 0, positive control = 100; activation (reporter increase), % at 12.5 µM; AID 602342;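 active means mean replicate activation score at least 90 and every replicate individually at or above 90; inconclusive means only one of the two criteria met; inactive means neither criterion met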;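 further: higher luciferase means less miR-122 activity so hits act as miR-122 inhibitors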
MITF TRPM1 HTS: activators of MITF-driven TRPM1 promoter activity in SK-MEL-5 cells; SK-MEL-5 TRPM1-promoter luciferase, 24 h; % of positive control, neutral wells = 0; activation, % at 12.5 µM; 300,000 tested, 0.75% active;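 active means mean activation of at least 80% with every replicate also reaching 80%; inconclusive means mean reaches 80% but some replicate falls short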
NSD2 inh: blocks human histone methyltransferase NSD2 | AID 743445 | 310,000 tested, 0.54% active | NSD2 peptide methylation, AlphaScreen, 120 min | inhibition, % at 12.5 µM | O96028
Target sequence (O96028 whole entry, looked up): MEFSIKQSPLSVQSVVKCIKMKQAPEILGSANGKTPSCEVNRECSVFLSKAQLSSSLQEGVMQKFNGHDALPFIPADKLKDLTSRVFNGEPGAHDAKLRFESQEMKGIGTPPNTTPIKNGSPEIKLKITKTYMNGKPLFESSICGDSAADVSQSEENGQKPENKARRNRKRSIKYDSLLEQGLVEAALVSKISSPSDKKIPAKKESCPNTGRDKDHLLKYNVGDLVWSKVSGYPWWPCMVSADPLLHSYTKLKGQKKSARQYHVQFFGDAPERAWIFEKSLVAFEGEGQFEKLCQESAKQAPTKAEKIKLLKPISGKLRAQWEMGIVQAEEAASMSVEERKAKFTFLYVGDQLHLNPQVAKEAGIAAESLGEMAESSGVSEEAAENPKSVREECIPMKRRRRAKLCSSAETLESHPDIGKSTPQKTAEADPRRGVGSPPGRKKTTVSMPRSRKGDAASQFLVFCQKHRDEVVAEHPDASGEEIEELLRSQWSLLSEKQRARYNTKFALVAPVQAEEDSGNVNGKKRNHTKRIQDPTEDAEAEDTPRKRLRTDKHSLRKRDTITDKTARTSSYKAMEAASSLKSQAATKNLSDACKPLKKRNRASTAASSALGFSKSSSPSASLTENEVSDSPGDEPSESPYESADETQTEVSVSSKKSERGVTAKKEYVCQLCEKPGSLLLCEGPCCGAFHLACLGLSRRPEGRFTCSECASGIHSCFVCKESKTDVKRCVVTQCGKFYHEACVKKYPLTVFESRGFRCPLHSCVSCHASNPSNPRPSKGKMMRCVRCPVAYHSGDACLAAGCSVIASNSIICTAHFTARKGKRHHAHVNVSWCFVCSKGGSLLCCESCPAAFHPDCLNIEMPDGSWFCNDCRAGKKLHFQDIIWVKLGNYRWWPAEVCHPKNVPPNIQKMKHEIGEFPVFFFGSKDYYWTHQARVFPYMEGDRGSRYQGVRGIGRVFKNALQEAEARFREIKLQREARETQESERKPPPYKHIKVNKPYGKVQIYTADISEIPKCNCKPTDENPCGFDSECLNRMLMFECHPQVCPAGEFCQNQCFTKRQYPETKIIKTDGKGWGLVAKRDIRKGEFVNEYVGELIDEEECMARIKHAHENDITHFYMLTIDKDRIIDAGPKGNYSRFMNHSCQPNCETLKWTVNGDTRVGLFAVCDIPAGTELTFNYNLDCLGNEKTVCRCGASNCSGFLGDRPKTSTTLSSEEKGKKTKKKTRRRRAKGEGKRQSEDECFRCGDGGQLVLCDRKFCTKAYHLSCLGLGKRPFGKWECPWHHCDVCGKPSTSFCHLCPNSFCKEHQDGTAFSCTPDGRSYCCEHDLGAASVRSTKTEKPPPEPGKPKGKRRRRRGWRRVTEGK
Numbers stand for hits; n = inactive; u = inconclusive; x = no result given; + = active, no number; [ ] = another dose, or the depositor's remark. Unless noted, no stated cut-off is given here; in the data, active means inhibition above about 50%; inactive means the rest.

SMILES	DYRK1A inh	Wnt bcat act	GSIS activator	miR122 inh	MITF TRPM1 HTS	NSD2 inh
COc1ccc(NC(=O)N(C)C[C@@H]2Oc3c(NC(=O)c4ccc(-c5nccs5)cc4)cccc3C(=O)N([C@@H](C)CO)C[C@H]2C)cc1	x	x	n	n	x	x
COc1ccc(/C=C/C(=O)O/N=C(\N)c2ccccc2)cc1OC	n	46.2	n	n	n	n
Cc1ccc(C2=N/C(=C\N3CCCCC3)C(=O)O2)cc1	n	62.8	x	n	u	n
c1ccc2c(c1)Nc1cc3ccccc3cc1S2	x	37.6	n	x	x	n
Cn1c(C(=O)NCCc2c[nH]c3ccccc23)cc2sccc21	n	n	n	n	101	x
C[C@@H]1CN([C@H](C)CO)C(=O)c2cccc(NC(=O)Nc3ccccc3)c2O[C@H]1CN(C)S(=O)(=O)c1cccs1	x	x	n	n	x	x
COc1ccc(/C=N/NC(=O)COc2ccccc2-c2ccccc2)cc1	n	n	n	129	n	n
C[C@@H]1CN([C@H](C)CO)C(=O)c2cc(-c3cccc(F)c3)cnc2O[C@H]1CN(C)C(=O)C1CCC1	x	x	n	n	x	x
COc1cc(CN2CCc3ccccc3C2)ccc1O	n	n	77	n	n	n
O=C(CSC(=S)N1CCCC1)c1ccccc1	n	45	x	n	n	n
O=C(NCCC1CCCCN1S(=O)(=O)c1ccc(F)cc1)C(=O)NCc1cccnc1 (centres undefined)	n	n	49.7	x	n	n
COC(=O)CC#N	x	n	n	n	n	x
O=C(O)c1ccccc1-c1ccccc1C(=O)Nc1ccc2c(c1)CCC2	n	n	n	n	n	n
C/C(CC(=O)Nc1ccccn1)=N\NC(=O)c1ccccc1O	n	n	n	261.6	n	x
O=C([C@@H]1[C@@H](CO)[C@@H]2Cn3c(ccc(-c4cccnc4)c3=O)[C@@H]2N1CCC(F)(F)F)N1CCOCC1	x	x	n	x	x	x
Cc1ccccc1-n1nc2c(c1NC(=O)c1cc3ccccc3oc1=O)CS(=O)(=O)C2	x	x	53.8	x	x	x
Cc1ccccc1OCCNc1cc(N2CC(C)NC(C)C2)ccc1[N+](=O)[O-] (centres undefined)	n	n	41.6	n	n	x
C[C@H](CO)N1C[C@H](C)[C@@H](CN(C)S(=O)(=O)c2cn(C)cn2)OCCCC[C@H](C)Oc2ccc(NC(=O)Nc3ccccc3)cc2C1=O	x	x	n	n	x	x
CC(/C=N/NC(=O)Cc1cccs1)=C\c1ccco1	n	x	x	n	n	n
O=C(NC1CCCC1)N1CC(=O)N2[C@H](CO)[C@H](c3ccc(-c4ccccc4)cc3)[C@@H]2C1	x	x	n	x	x	x
CCCCCc1c(-c2ccc(F)cc2F)ncn1CCc1ccccc1OC	x	n	104.2	x	x	x
COc1cc2c(cc1OC)C(Cc1ccc(O)cc1)NCC2 (centres undefined)	x	n	70	n	n	x
CC1CCC(NC(=O)c2cc3ccccc3cc2O)CC1 (centres undefined)	x	46	n	x	94	n
Cc1ccsc1CN(C)C(=O)c1cc(S(=O)(=O)N2CCOCC2)ccc1N1CCCC1	x	44.0	n	n	n	n
COc1ccc(NC(=O)N(C)C[C@H]2Oc3ccc(NS(=O)(=O)c4c(C)noc4C)cc3CC(=O)N([C@H](C)CO)C[C@H]2C)cc1	x	x	n	n	x	x
SMILES	DYRK1A inh	Wnt bcat act	GSIS activator	miR122 inh	MITF TRPM1 HTS	NSD2 inh
COc1ccc(-c2ccc3c(c2)O[C@@H](CN(C)Cc2cccnc2)[C@H](C)CN([C@H](C)CO)S3(=O)=O)cc1	x	x	n	x	x	x
O=C(CSc1n[nH]c(=O)n1C1CC1)c1ccc2c(c1)OCCO2	x	38.0	n	n	x	n
CC(C)Nc1nc(Nc2ccc(C(N)=O)cc2)c2sccc2n1	x	n	70.0	n	x	n
O=S(=O)(Nc1cc(Sc2ncn[nH]2)c(O)c2ccccc12)c1ccccc1	n	n	n	n	n	+
CNc1nc(Sc2ccccc2)cc(C(F)(F)F)n1	n	n	51	n	x	n
CN1CCN(C(=O)C2CCCN(S(=O)(=O)c3ccc(F)cc3)C2)CC1 (centres undefined)	n	n	n	x	n	n
COc1ccc(C(C)=O)cc1Cn1cnc2c(cnn2C)c1=O	n	n	50	n	n	n
CCOC(=O)c1c(NC(=O)c2nn(CC)cc2Br)sc2c1CCCCC2	n	x	x	n	n	n
COC(=O)[C@@H](C)NC(=O)c1ccc2oc(CCc3ccccc3)nc2c1	x	38	n	n	x	n
COc1cc2c(cc1OC)C(=O)C(Br)CC2 (centres undefined)	x	x	x	x	x	140
CO[C@@H](CN(C)C(=O)c1ccc2c(c1)OCO2)[C@H](C)CN([C@@H](C)CO)S(=O)(=O)c1ccc(F)cc1	x	x	n	x	x	x
CCSc1ncccc1C(=O)N[C@@H](CCSC)C(=O)OC	x	45.3	n	n	x	n
O=C(CSc1ncnc2sc3c(c12)CCCCC3)NCc1ccco1	n	x	x	n	n	n
CN(C)CCCNC(=O)C[C@H]1CC[C@@H](NC(=O)Cc2cccnc2)[C@H](CO)O1	x	x	n	x	x	x
CO[C@H]1CN(C)C(=O)c2cc(NC(=O)CC(F)(F)F)ccc2OC[C@@H](C)N(C(C)=O)C[C@H]1C	x	x	n	x	x	x
CCCC(=O)Nc1ccc2c(c1)OC[C@H](C)N(C(=O)c1ccncc1)C[C@H](C)[C@@H](OC)CN(C)C2=O	x	x	n	x	x	x
COc1cccc(-c2nc(-c3ccc(C(=O)O)cc3)no2)c1	x	n	x	x	n	x
CC(C)CC#Cc1ccc2c(c1)O[C@H](CN(C)CC1CC1)[C@H](C)CN([C@H](C)CO)S2(=O)=O	x	x	n	n	x	x
COc1ccc(OCCN2C(=O)c3cccc(N)c3C2=O)cc1	n	n	n	n	88	n
O=C(N[C@@H]1CC[C@@H](CCNS(=O)(=O)c2ccc(Cl)cc2)O[C@H]1CO)c1cccnc1	x	x	n	x	x	x
Nc1ccccc1-c1nnc(-c2ccc(-c3ccccc3)cc2)o1	n	x	x	n	90.5	n
COc1ccc(C)c(-n2c(=O)n(Cc3ccccc3)c(=O)c3[nH]cnc32)c1	x	n	62.9	n	x	n
O=C(NCc1ccc(Cl)c(Cl)c1)c1cc(C2CCCCN2C(=O)C2CCCCC2)on1 (centres undefined)	x	n	n	n	x	n
COc1nc(Nc2cccc(F)c2)nc(OC)n1	n	n	x	n	n	n
O=C(CSc1nc2ccccc2n1CCc1ccccc1)c1ccc(O)c(O)c1	n	n	n	n	n	101.8
COc1ccccc1CCn1cnc(-c2cccc(F)c2)c1C(C)C	x	n	64.2	x	x	x
COc1cccc(/C=N/NC(=O)c2ccoc2C)c1	n	40	n	n	x	n
CC(C)N(CCO)C(=O)CCc1nnc(CCCc2ccccc2)o1	n	n	n	x	n	n
CCCN1[C@H](C(=O)NC2CCC2)[C@@H](CO)[C@@H]2Cn3c(ccc(-c4ccccc4F)c3=O)[C@@H]21	x	x	n	n	x	x
O=C(CNc1nnnn1-c1ccccc1)N1CCCC1	x	x	x	x	x	n
